PubChem BioAssay (EPA / NIEHS)
Records with an inconclusive call do not appear. Activity calls are given as the source filed them. Rule for the calls: active = hit-call score of the fitted dose curve at least 0.9, where 1 is the maximum; inconclusive = response in the unintended direction; inactive = score below 0.9.

Columns and labels:
[1] = ACEA_AR_antagonist_AUC_viability: ACEA Biosciences xCELLigence Real-Time Cell Analysis on Androgen Receptor Antagonism for Viability (AID 2283776);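 note: 22Rv1 human prostate cancer cells growing on impedance electrode plates; area under impedance growth curve at 80 h after dosing as viability; hits lower the growth signal relative to DMSO meaning cytotoxicity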
In short: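 Impedance read-out (RT-CES): area under growth curve at 80 h post-dose, loss of signal scored vs DMSO baseline. 22Rv1 cells; 8-pt 1:4 series, top 100 uM final, ≤0.5% DMSO; biological duplicate.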

[2] = ACEA_AR_agonist_AUC_viability: ACEA Biosciences xCELLigence Real-Time Cell Analysis on Androgen Receptor Agonism for Viability (AID 2283775);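 for AC50: viability read 80 hours after compound addition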
In short: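 Viability endpoint from xCELLigence impedance in 22Rv1 prostate cells at 80 h. Eight-point series, 100 uM maximum final.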

[3] = STM_H9_NormalizedViability: Cytotoxicity Assessment at 120 hours in the Stemina devTOX quickPredict H9 human embryonic stem cell (hESC)-based Assay (AID 2283784)
In short: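 CellTiter-Fluor RFU, background-subtracted, expressed relative to 0.1% DMSO neutral control by plate. Pluripotent H9 cells; treatment with daily re-dosing. Plates carried 1uM methotrexate (positive) and 5 nM methotrexate (negative) references.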

[4] = target: AR (gene 367) (UniProt P10275); assay: ACEA_AR_antagonist_80hr: ACEA Biosciences xCELLigence Real-Time Cell Analysis on Androgen Receptor Antagonism for Proliferation (AID 2283787);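 note: 22Rv1 human prostate cancer cells with growth followed by electrical impedance; hits lower the impedance growth signal relative to DMSO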
AR (gene 367), sequence (P10275 whole entry, looked up): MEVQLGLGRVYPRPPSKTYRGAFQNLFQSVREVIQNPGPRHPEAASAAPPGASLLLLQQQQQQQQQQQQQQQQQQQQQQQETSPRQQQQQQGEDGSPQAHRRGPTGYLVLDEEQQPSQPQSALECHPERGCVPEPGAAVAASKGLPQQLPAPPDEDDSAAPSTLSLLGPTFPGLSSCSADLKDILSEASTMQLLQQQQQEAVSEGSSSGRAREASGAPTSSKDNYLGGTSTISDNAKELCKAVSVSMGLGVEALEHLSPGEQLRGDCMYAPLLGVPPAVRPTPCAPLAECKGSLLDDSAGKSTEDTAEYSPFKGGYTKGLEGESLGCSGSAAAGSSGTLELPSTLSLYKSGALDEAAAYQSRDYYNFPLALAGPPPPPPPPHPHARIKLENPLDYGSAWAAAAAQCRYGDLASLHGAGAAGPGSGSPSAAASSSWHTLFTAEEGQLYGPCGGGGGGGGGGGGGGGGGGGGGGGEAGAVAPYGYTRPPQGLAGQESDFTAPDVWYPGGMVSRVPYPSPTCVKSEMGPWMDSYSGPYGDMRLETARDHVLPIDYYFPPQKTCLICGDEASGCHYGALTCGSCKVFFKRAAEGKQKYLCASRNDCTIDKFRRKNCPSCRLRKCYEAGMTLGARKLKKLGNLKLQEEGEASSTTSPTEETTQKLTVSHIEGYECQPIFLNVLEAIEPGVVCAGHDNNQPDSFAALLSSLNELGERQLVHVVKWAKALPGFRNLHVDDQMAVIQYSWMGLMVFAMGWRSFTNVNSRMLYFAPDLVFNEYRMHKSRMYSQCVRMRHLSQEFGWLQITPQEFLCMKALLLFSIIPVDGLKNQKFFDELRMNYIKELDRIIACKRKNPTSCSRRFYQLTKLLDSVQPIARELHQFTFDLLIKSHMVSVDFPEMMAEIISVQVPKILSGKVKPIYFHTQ
In short: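 Measures real-time proliferation of 22Rv1 prostate cancer cells by electrode impedance at 80 hours after dosing. Test articles ran at eight concentrations (1:4 steps, top 100 uM final) in biological duplicate.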

[5] = ACEA_ER_AUC_viability: ACEA Biosciences xCELLigence Real-Time Cell Analysis on Estrogen Receptor Agonism for Viability (AID 2283782);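 note: hit means loss of impedance signal meaning reduced cell growth or viability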
In short: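 Read-out: real-time electrical impedance (RT-CES) area under curve, loss of signal taken as reduced viability, normalized to DMSO baseline. T-47D cells, charcoal-stripped serum medium, compounds up to 100 uM final, continuous exposure, 80 h.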

[6] = target: AR (gene 367) (UniProt P10275); assay: ACEA_AR_agonist_80hr: ACEA Biosciences xCELLigence Real-Time Cell Analysis on Androgen Receptor Agonism for Proliferation (AID 2283783);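 note: hits increase impedance growth signal above DMSO baseline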
In short: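 Impedance (RT-CES) growth signal at 80 h post-dose; 22Rv1 cells, 8-pt 1:4 series, top 100 uM final, DMSO ≤0.5%; duplicate plates; gain-of-signal fit relative to DMSO baseline.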

## CCCCCCOCCO
[1]
  outcome: inactive

## Cc1cccc(Nc2cc(Cl)nc(SCC(=O)O)n2)c1C
[2]
  outcome: inactive
[1]
  outcome: inactive
[3]
  outcome: inactive
[4]
  outcome: inactive

## CNCc1cc(F)ccc1Oc1ccc(Cl)c(Cl)c1
[2]
  AC50: 75.9 µM (active)
[1]
  AC50: 67.4 µM (active)
[5]
  AC50: 29.9 µM (active)

## COc1cc(C=O)ccc1O
[6]
  outcome: inactive

## Cc1ccc(C)c(C)c1
[2]
  outcome: inactive
[1]
  outcome: inactive
[4]
  outcome: inactive

## CCCCCCCCCCO
[1]
  outcome: inactive
